In PubChem BioAssay (NCI):
This is part of a sample that, as a whole, favours compounds with a hit. Of some 83,000 tested, about 20% had one in any assay.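 How to read the values: 0–100, growth inhibition (40 = 60% inhibited); 0, no net growth; -100 to 0, cell death (-40 = 40% of starting cells died; -100 = all dead).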 Active and inactive are the calls of the source. How the source made its calls: active means growth percent below 10; inactive means the rest.

Key:
Assay in all cases: NCI-60 one-dose screen, 48 h (100 = growth as untreated, 0 = no growth, -100 = all killed)
Settings in all cases: 10 µM unless noted
HCT-15 colon = system: HCT-15 colon
HT29 colon = system: HT29 colon
SNB-75 CNS = system: SNB-75 CNS
SNB-19 CNS = system: SNB-19 CNS
U251 CNS = system: U251 CNS
PC-3 prostate = system: PC-3 prostate
SK-MEL-5 melanoma = system: SK-MEL-5 melanoma
UACC-62 melanoma = system: UACC-62 melanoma
LOX IMVI melanoma = system: LOX IMVI melanoma
SK-MEL-28 melanoma = system: SK-MEL-28 melanoma
EKVX NSCLC = system: EKVX NSCLC
SN12C renal = system: SN12C renal
UO-31 renal = system: UO-31 renal
TK-10 renal = system: TK-10 renal
ACHN renal = system: ACHN renal
CAKI-1 renal = system: CAKI-1 renal
A498 renal = system: A498 renal
CCRF-CEM leukemia = system: CCRF-CEM leukemia
MOLT-4 leukemia = system: MOLT-4 leukemia
SK-MEL-2 melanoma = system: SK-MEL-2 melanoma

Measured: growth

COc1ccccc1CNCCCN1C(=O)c2ccc3c4c(ccc(c24)C1=O)C(=O)N(CCCOCCCCOCCCN)C3=O
inactive: TK-10 renal 28.6%
active: HCT-15 colon -52.7% | HT29 colon -55% | SNB-75 CNS -5.57% | SNB-19 CNS -11.1% | U251 CNS -48.6% | PC-3 prostate 3.91% | SK-MEL-5 melanoma -98.7% | UACC-62 melanoma -79.8% | LOX IMVI melanoma -34.3% | SK-MEL-28 melanoma -4.3% | EKVX NSCLC -83.3% | SN12C renal -87.5% | UO-31 renal -21.1% | ACHN renal -62.2% | CAKI-1 renal -4.24% | A498 renal -16.1% | CCRF-CEM leukemia 2.11% | MOLT-4 leukemia -9.44%

CC(C)OC1OC(OC(C)C)C(OC(C)C)OC1OC(C)C (stereo not given)
inactive: HCT-15 colon 98.1% | HT29 colon 95.8% | SNB-75 CNS 99% | SNB-19 CNS 90.9% | PC-3 prostate 91.8% | SK-MEL-5 melanoma 110% | UACC-62 melanoma 85.9% | LOX IMVI melanoma 102% | SK-MEL-28 melanoma 106% | SK-MEL-2 melanoma 95.1% | EKVX NSCLC 103% | SN12C renal 94.6% | UO-31 renal 92.5% | TK-10 renal 102% | ACHN renal 95.1% | CAKI-1 renal 93.9% | A498 renal 101% | CCRF-CEM leukemia 93.4% | MOLT-4 leukemia 80.2%

COC(=O)c1ccc2c(c1)nc(-c1ccc(Cl)cc1)n2-c1cc(C(C)(C)C)[nH]n1
inactive: HCT-15 colon 69.5% | HT29 colon 23% | SNB-75 CNS 47.3% | SNB-19 CNS 78.3% | U251 CNS 38.2% | PC-3 prostate 39% | SK-MEL-5 melanoma 25.9% | UACC-62 melanoma 45.7% | LOX IMVI melanoma 44.2% | SK-MEL-28 melanoma 58% | EKVX NSCLC 78.3% | SN12C renal 79.1% | UO-31 renal 41.9% | TK-10 renal 86.6% | ACHN renal 75.4% | CAKI-1 renal 50.4% | A498 renal 21.8% | CCRF-CEM leukemia 45.2% | MOLT-4 leukemia 41.8%

COc1cccc(-c2nc3sccn3c2-c2ccnc(NCCN3CCCN(C)S3(=O)=O)n2)c1
inactive: HCT-15 colon 68% | HT29 colon 50.6% | SNB-75 CNS 62.5% | SNB-19 CNS 123% | PC-3 prostate 87.2% | SK-MEL-5 melanoma 84.1% | UACC-62 melanoma 15.2% | LOX IMVI melanoma 45.2% | SK-MEL-28 melanoma 53% | SK-MEL-2 melanoma 97.1% | EKVX NSCLC 103% | SN12C renal 64.7% | UO-31 renal 73.4% | TK-10 renal 120% | ACHN renal 54% | CAKI-1 renal 50.7% | A498 renal 98.1% | CCRF-CEM leukemia 63.3% | MOLT-4 leukemia 82.8%

O=S(=O)(Nc1ccc2ccccc2c1)N1CCCCC1
inactive: HCT-15 colon 40.6% | HT29 colon 40.9% | SNB-75 CNS 52% | SNB-19 CNS 90.2% | U251 CNS 57.2% | PC-3 prostate 61% | SK-MEL-5 melanoma 59.8% | UACC-62 melanoma 56% | LOX IMVI melanoma 51.8% | SK-MEL-28 melanoma 73.6% | EKVX NSCLC 81% | SN12C renal 81.9% | UO-31 renal 25% | TK-10 renal 86.8% | ACHN renal 63.7% | CAKI-1 renal 44% | A498 renal 27% | MOLT-4 leukemia 64.5%

NS(=O)(=O)c1ccc(CCn2c(SCC(=O)N/N=C/c3ccccc3O)nc3ccccc3c2=O)cc1
active: HT29 colon 10%
inactive: HCT-15 colon 59.9% | SNB-75 CNS 23.8% | SNB-19 CNS 49.1% | U251 CNS 26.8% | PC-3 prostate 36.1% | SK-MEL-5 melanoma 30.5% | UACC-62 melanoma 48.8% | LOX IMVI melanoma 43.9% | SK-MEL-28 melanoma 76.5% | EKVX NSCLC 75.8% | SN12C renal 51.3% | UO-31 renal 70.4% | TK-10 renal 70% | ACHN renal 87.4% | CAKI-1 renal 60.1% | A498 renal 21.7% | CCRF-CEM leukemia 18.7% | MOLT-4 leukemia 21.4%

CCCCCCCCCCCCC1CCC(=O)O1 (stereo not given)
inactive: HCT-15 colon 91.7% | HT29 colon 90.6% | SNB-75 CNS 95% | SNB-19 CNS 98.3% | PC-3 prostate 95.8% | SK-MEL-5 melanoma 99.7% | UACC-62 melanoma 98.5% | LOX IMVI melanoma 93.5% | SK-MEL-28 melanoma 96.4% | SK-MEL-2 melanoma 103% | EKVX NSCLC 92.7% | SN12C renal 98.9% | UO-31 renal 92.5% | TK-10 renal 102% | ACHN renal 97.3% | CAKI-1 renal 91.6% | A498 renal 96.2% | CCRF-CEM leukemia 105% | MOLT-4 leukemia 95.5%

CCOC(=O)Cc1cc(Br)c(OCc2ccccc2)c(Br)c1
inactive: HCT-15 colon 88.7% | HT29 colon 99% | SNB-75 CNS 87.3% | SNB-19 CNS 97.9% | U251 CNS 90.2% | PC-3 prostate 84.1% | SK-MEL-5 melanoma 104% | UACC-62 melanoma 70.8% | LOX IMVI melanoma 87.6% | SK-MEL-28 melanoma 106% | EKVX NSCLC 90.9% | SN12C renal 88.9% | UO-31 renal 80.5% | TK-10 renal 96.8% | ACHN renal 92% | CAKI-1 renal 77.2% | A498 renal 109% | CCRF-CEM leukemia 95.4% | MOLT-4 leukemia 77.2%

CC(C)(C)c1cc(C[P+](c2ccccc2)(c2ccccc2)c2ccccc2)cc(C(C)(C)C)c1O
inactive: HCT-15 colon 23.2% | SNB-19 CNS 24.5% | SK-MEL-28 melanoma 38.4% | SN12C renal 12.2%
active: HT29 colon -13.1% | SNB-75 CNS 2.05% | U251 CNS 5.39% | PC-3 prostate -10.5% | SK-MEL-5 melanoma -96.9% | UACC-62 melanoma -3.2% | LOX IMVI melanoma 5.93% | UO-31 renal -11.4% | TK-10 renal -3.05% | ACHN renal -10.8% | CAKI-1 renal -2.21% | A498 renal -17.1% | MOLT-4 leukemia -7.18%

CCn1c(Cc2ccccc2Nc2c(Cl)cccc2Cl)nnc1SCC(=O)Nc1ccccc1C(F)(F)F
inactive: HCT-15 colon 84.6% | HT29 colon 81.8% | SNB-75 CNS 92.9% | SNB-19 CNS 86.5% | U251 CNS 93.3% | PC-3 prostate 67.4% | SK-MEL-5 melanoma 92% | UACC-62 melanoma 63.1% | LOX IMVI melanoma 93.9% | SK-MEL-28 melanoma 107% | EKVX NSCLC 82.8% | SN12C renal 77.1% | UO-31 renal 74.8% | TK-10 renal 88% | ACHN renal 106% | CAKI-1 renal 87.1% | A498 renal 64.5% | CCRF-CEM leukemia 108% | MOLT-4 leukemia 70.2%

COc1ccc(/C(C)=N/NC(=O)c2ccc(S(C)(=O)=O)cc2)cc1OC
inactive: HCT-15 colon 97.9% | HT29 colon 117% | SNB-75 CNS 85.9% | SNB-19 CNS 105% | U251 CNS 104% | PC-3 prostate 99.3% | SK-MEL-5 melanoma 106% | UACC-62 melanoma 102% | LOX IMVI melanoma 106% | SK-MEL-28 melanoma 105% | EKVX NSCLC 96.3% | SN12C renal 100% | UO-31 renal 91.9% | TK-10 renal 102% | ACHN renal 108% | CAKI-1 renal 91.6% | A498 renal 94.1% | CCRF-CEM leukemia 115% | MOLT-4 leukemia 71.1%

COc1ccc(/C=C/c2nc(NCCCN(C)C)c3ccccc3n2)cc1
inactive: HCT-15 colon 86.6% | HT29 colon 11.5% | SNB-75 CNS 42.8% | SNB-19 CNS 100% | SK-MEL-5 melanoma 32.3% | UACC-62 melanoma 104% | SK-MEL-28 melanoma 77.5% | EKVX NSCLC 64.3% | SN12C renal 86.7% | UO-31 renal 81.9% | TK-10 renal 89.3% | ACHN renal 122% | CAKI-1 renal 87.7% | A498 renal 93.6%
active: U251 CNS -48.4% | LOX IMVI melanoma -67.1% | SK-MEL-2 melanoma -50.9% | CCRF-CEM leukemia -44.9% | MOLT-4 leukemia -46%

NS(=O)(=O)c1ccc(CCn2c(SCC(=O)N/N=C/c3cc4ccccc4[nH]3)nc3ccccc3c2=O)cc1
inactive: HCT-15 colon 91.4% | HT29 colon 39.2% | SNB-75 CNS 80% | SNB-19 CNS 58.6% | PC-3 prostate 40.2% | SK-MEL-5 melanoma 31.9% | UACC-62 melanoma 53.3% | LOX IMVI melanoma 49.1% | SK-MEL-28 melanoma 88.3% | SK-MEL-2 melanoma 25.7% | EKVX NSCLC 85.3% | SN12C renal 73.4% | UO-31 renal 67% | TK-10 renal 102% | ACHN renal 93.9% | CAKI-1 renal 82.5% | A498 renal 102% | CCRF-CEM leukemia 35% | MOLT-4 leukemia 23.1%

N=C(N)c1ccc(-c2ccc(-c3ccco3)o2)cc1F
inactive: SNB-75 CNS 41.4% | SNB-19 CNS 67.2% | PC-3 prostate 24.5% | SN12C renal 39.8% | ACHN renal 12.2% | CAKI-1 renal 23.1% | A498 renal 11.6%
active: HCT-15 colon -40.6% | HT29 colon -2.59% | U251 CNS -16.8% | SK-MEL-5 melanoma -93.6% | UACC-62 melanoma -68.6% | LOX IMVI melanoma -9.26% | SK-MEL-28 melanoma -46.8% | UO-31 renal -57.2% | TK-10 renal 7.98% | MOLT-4 leukemia 0.311%

C=C1C(=O)O[C@H]2[C@H]1CC/C(COC(=O)N[C@@H](Cc1c[nH]c3ccccc13)C(=O)OC)=C\CC[C@@]1(C)O[C@@H]21
active: HCT-15 colon -12.1% | HT29 colon -29.5% | LOX IMVI melanoma -38.5% | SK-MEL-28 melanoma 6.71% | TK-10 renal -23.2% | ACHN renal 7.04% | CCRF-CEM leukemia -12.3% | MOLT-4 leukemia -13.2%
inactive: SNB-75 CNS 68.7% | SNB-19 CNS 66.8% | U251 CNS 25.3% | PC-3 prostate 33.3% | SK-MEL-5 melanoma 21.8% | UACC-62 melanoma 27.8% | EKVX NSCLC 55.4% | SN12C renal 33.4% | UO-31 renal 41.3% | CAKI-1 renal 29.7% | A498 renal 91.9%
